This is part of a sample that, as a whole, favours compounds with a hit. Of some 79,000 tested, about 15% had one in any assay. Calls of active or inactive are those of the source. Cut-off read from the data, not from the text of the source: active = growth inhibition above about 70%; inactive = the rest. Where a SMILES comes first, the peptide text is derived from it. [ ]: non-standard residue; d: D form. The star is where a group is joined. pGlu = O=C1CC[CH](C(=O)O)N1; Boc = CC(C)(C)OC(=O)*
Legend:
[1] = NCI Yeast Anticancer Drug Screen. Data for the rad50 strain (AID 155);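 note: 0% = growth of vehicle-only cultures of the same strain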; conditions: S. cerevisiae rad50 strain growth inhibition; at 50.0 µM; active compounds read high
In short: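 A DNA repair-deficient yeast mutant serves as the test organism; compound-induced growth inhibition is calculated against vehicle-treated cells.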

[2] = NCI Yeast Anticancer Drug Screen. Data for the mec2-1 strain (AID 157); conditions: S. cerevisiae mec2-1 strain, at 50.0 µM, active compounds read high
In short: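 Strain: mec2-1 (DNA repair/cell cycle alteration). Compound exposure, then growth measured; inhibition expressed relative to vehicle.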

[3] = NCI Yeast Anticancer Drug Screen. Data for the sgs1 mgt1 strain (AID 161);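 note: 0% = growth of cultures given vehicle only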; conditions: S. cerevisiae sgs1 mgt1 strain, at 50.0 µM, active compounds read high
In short: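 Mutant yeast exposed to compound; growth scored against vehicle-only wells.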

[4] = NCI Yeast Anticancer Drug Screen. Data for the cln2 rad14 strain (AID 165);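 note: 0% = growth equal to vehicle treated cultures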; conditions: S. cerevisiae cln2 rad14 strain, at 50.0 µM, active compounds read high
In short: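 Compounds are applied to the cln2 rad14 yeast strain, and growth is then compared with that of vehicle-treated cultures to give inhibition.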

[5] = NCI Yeast Anticancer Drug Screen. Data for the bub3 strain (AID 167); conditions: S. cerevisiae bub3 mutant strain, at 50.0 µM, active compounds read high
In short: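 Inhibition values come from growth of compound-treated mutant yeast normalised to vehicle-treated controls.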

[6] = NCI Yeast Anticancer Drug Screen. Data for the mlh1 rad18 strain (AID 175); conditions: S. cerevisiae mlh1 rad18 strain growth inhibition; at 50.0 µM; active compounds read high
In short: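 Read-out is yeast growth inhibition, calculated against vehicle-only controls. The compound was applied to a strain engineered with DNA damage repair alterations.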

Measured: growth inhibition

CCCC1([N+](=O)[O-])CCC(C)(O)C(/C(C)=N\O)C1 (stereo not given)
inactive: [1] 7.05% | [2] -9.5% | [3] 25.5% | [4] -0.15% | [5] 26.1% | [6] 40.2%

CNC(=O)CNC(=O)C(NC(=O)CNC(=O)C1CCCN1C(=O)C(C)NC(=O)C(NC(=O)OC(C)(C)C)C(C)C)C(C)C (stereo not given) (Boc-VAPGVG-NHMe; configuration not given here)
inactive: [1] -12.9% | [2] -23.6% | [3] -11.8% | [4] -11% | [5] -16.2% | [6] -18.2%

O=C(O)C(=O)Cc1ccc(Br)cc1[N+](=O)[O-]
inactive: [1] 5.45% | [2] -6.6% | [3] 1.8% | [4] -3% | [5] 1.45% | [6] 12.2%

CCCCNS(=O)(=O)c1ccccc1
inactive: [1] 7.95% | [2] -18.1% | [3] -59.6% | [4] 9.65% | [5] 1.6% | [6] 20.4%

COc1ccc(Cc2nc3c([nH]2)c(=O)n(C)c(=O)n3C)cc1
inactive: [1] -0.05% | [2] -14.1% | [3] 0.05% | [4] -50.8% | [5] 1.2% | [6] 1.2%

CC(C)(C)C1CCC2c3c([nH]c4ccccc34)C3C(=O)N(c4ccccc4[N+](=O)[O-])C(=O)C3C2C1 (stereo not given)
inactive: [1] -16.9% | [2] -24.1% | [3] -18.6% | [4] 4.8% | [5] -15.3% | [6] -26.6%

Cc1cc2nnc(-c3cccc([N+](=O)[O-])c3)n2c2nnnn12
inactive: [1] 25% | [2] 31.1% | [3] 21.6% | [4] 66.7% | [5] 37.8% | [6] 36.7%

COc1cc(CC2c3cc(OC)c(OC)cc3CCN2C)ccc1O (stereo not given)
inactive: [1] -22.3% | [2] -17.9% | [3] -5.75% | [4] -9.2% | [5] -15.6% | [6] -3.35%

CCC(CC)C1OCC(O)CO1 (stereo not given) (tested in a mixture with another compound)
inactive: [1] 20.4% | [2] 2.7% | [3] 10% | [4] 6.85% | [5] 22.1% | [6] 17.4%

CC1=C(/C=C/C(C)=C/C=C/C(C)=C/C=C/C=C(C)/C=C/C=C(C)/C=C/C=C(C)/C=C/C=C(\C)C(=O)O)C(C)(C)CCC1
inactive: [1] 3.7% | [2] 25.6% | [3] -21.8% | [4] 18.6% | [5] 7.6% | [6] -2.1%

O=C(O)C1=C(O)CCN=C1
inactive: [1] -24.1% | [2] 2.7% | [3] 11% | [4] -10.8% | [5] -3.95% | [6] 27.1%

CC(SCc1ccccc1)C(NC(=O)c1ccccc1)C(=O)O (stereo not given)
inactive: [1] 4.95% | [2] 9.9% | [3] -8.3% | [4] -0.3% | [5] 10.1% | [6] 7.55%

CSc1nc(N)c(N=Nc2ccc(S(=O)(=O)Nc3cc(C)nc(C)n3)cc2)c(=O)[nH]1
inactive: [1] 17.4% | [2] 15.6% | [3] -10.6% | [4] -0.2% | [5] 2.1% | [6] -3.3%

CC(=O)ON(C(C)=O)c1ccc(C(N)=O)cc1
inactive: [1] -16.6% | [2] 6.8% | [3] -13.2% | [4] 6.25% | [5] -15.3% | [6] -71.5%

CCCCCC(C(O)C#N)C(O)(C(F)(F)F)C(F)(F)F (stereo not given)
active: [1] 94.7% | [2] 80.7% | [4] 80.6% | [5] 86.2% | [6] 98%
inactive: [3] 58.8%

O=C(O)CCCCCCCCCCCc1ccccc1
inactive: [1] -30.8% | [2] -16.8% | [3] -19.3% | [4] -13.2% | [5] 5.55% | [6] -38.5%

CCCCN(CCCC)S(=O)(=O)N1CCOCC1
inactive: [1] -12.3% | [2] -10.1% | [3] 3% | [4] 9.1% | [5] 10.4% | [6] 2.75%

O=C(Nc1ccccc1)Nc1ccc(-c2ccccc2)cc1
inactive: [1] 13.7% | [2] 14.1% | [3] 13.1% | [4] 5.7% | [5] 37.6% | [6] 3.5%

COC1OC(COS(C)(=O)=O)C(OS(C)(=O)=O)C(OS(C)(=O)=O)C1OS(C)(=O)=O (stereo not given)
inactive: [1] -2.8% | [2] -7.05% | [3] -26.4% | [4] -67% | [5] 1.4% | [6] 10.3%

N#Cc1c(-c2ccccc2)c(-c2ccccc2)cc2c(=O)c3ccc(Cl)cc3[nH]c12
inactive: [1] -27.3% | [2] 3.25% | [3] -2.9% | [4] 12.4% | [5] 7.2% | [6] 2.4%

COC(=O)/C=C1/CC[C@H]2[C@@H]3CCC4=CC(=O)CC[C@]4(C)[C@H]3C(=O)C[C@]12C
inactive: [1] 42.5% | [2] 6.35% | [3] 14.3% | [4] -28% | [5] 14.2% | [6] 33.2%

NC(=S)N/N=C\C(CC(O)C(O)CO)=N\NC(N)=S (stereo not given)
inactive: [1] 4.95% | [2] 6.55% | [3] 4.45% | [4] 8.7% | [5] 12.4% | [6] 10.2%

CCCCCCCCCCCCCCCCN (tested in a mixture with another compound)
inactive: [1] 29.9% | [2] -11.1% | [3] 7.9% | [4] -24.1% | [5] 26.5% | [6] 17.4%

CCOC1(c2ccccc2)c2ccccc2Sc2ccccc21
inactive: [1] -12.5% | [2] 12.7% | [3] 5.5% | [4] -6.1% | [5] 14.4% | [6] 16.3%

CC(=O)Nc1c(C(=N)C#N)ncn1CCO
inactive: [1] 2.3% | [2] 10.2% | [3] 8.35% | [4] 11.2% | [5] -3.65% | [6] 5.5%

O=C(Nc1ncccn1)c1ccc(Cl)cc1Cl
inactive: [1] -11.9% | [2] 4.8% | [3] 30.6% | [4] -21.5% | [5] 10.6% | [6] 32.3%

CCCCI(O)OS(=O)(=O)c1ccc(C)cc1
inactive: [1] 5.65% | [2] 3.1% | [3] -2.85% | [4] -7.7% | [5] -3.9% | [6] -32.6%

CC(C)=NOC(CCOC(=O)c1ccccc1)COC(=O)c1ccccc1 (stereo not given)
inactive: [1] -13.6% | [2] 0.1% | [3] -1.35% | [4] -10.4% | [5] -11.8% | [6] 7.75%

CCOc1ccccc1NC(=O)C1=C(C)NC(C)=C(C(=O)Nc2ccccc2OCC)C1c1ccc2c(c1)OCO2
inactive: [1] 9.5% | [2] 44.5% | [3] 41.3% | [4] 23.2% | [5] 43.1% | [6] 39.9%

BrC1CCC(OCc2ccccc2)C(OCc2ccccc2)C1 (stereo not given)
inactive: [1] -10.8% | [2] 7.25% | [3] 13.8% | [4] 8.85% | [5] 10.7% | [6] -0.95%

c1ccc(C2=NCC(c3ccccc3)(C3(c4ccccc4)SCCCS3)O2)cc1 (stereo not given)
inactive: [1] 30.8% | [2] 5.15% | [3] 12.7% | [4] -13.8% | [5] -3.35% | [6] 6.55%

c1ccc(C[n+]2ccc3c(c2)CCCC3)cc1
inactive: [1] -1% | [2] -13.2% | [3] 27.8% | [4] 17.3% | [5] 19.1% | [6] 6.4%

c1ccc(-c2nnsc2-c2ccccc2)cc1
inactive: [1] 17.5% | [2] -4.35% | [3] 27.6% | [4] 10.8% | [5] -3.9% | [6] 20.4%

CC(NC(=O)C(Cc1cnc[nH]1)NC(=O)C1CCC(=O)N1)C(N)=O (stereo not drawn) ([pGlu]-His-Ala-NH2; configuration not given here)
inactive: [1] -15.4% | [2] -75% | [3] -17.3% | [4] -21.8% | [5] -12.7% | [6] -25.9%

c1ccc(OCCSCCCCCCCCCCSCCOc2ccccc2)cc1
inactive: [1] -5.85% | [2] -11.8% | [3] -25.6% | [4] -12.6% | [5] -28.6% | [6] -24.5%

CC1CC2(CCC1OCc1ccccc1)OCCO2 (stereo not given)
inactive: [1] 0.25% | [2] -6.85% | [3] -2.3% | [4] 2.2% | [5] 13.3% | [6] -1.7%

O=C(O)C12C3CCC(C3)C1(C(=O)O)C1CCC2C1 (stereo not given)
inactive: [1] -13.3% | [2] -13.9% | [3] -14.4% | [4] 24.3% | [5] -0.65% | [6] -12.2%

CCC1(c2ccccc2)Nc2ccccc2C1=Nc1ccccc1 (stereo not given)
inactive: [1] 20.1% | [2] 15.5% | [3] 20.2% | [4] 9.5% | [5] 11.7% | [6] 27.4%

CC1=CC2OC3C(OC(=O)c4ccccc4)C(OC(=O)c4ccccc4)C(C)(C2(COC(=O)c2ccccc2)CC1)C31CO1 (stereo not given)
inactive: [1] 6.3% | [2] -3.1% | [3] 1.55% | [4] 7.8% | [5] 4.85% | [6] 17.7%

Cc1ccc(OC(=O)c2cccs2)cc1
inactive: [1] 29.6% | [2] 4.95% | [3] -11.9% | [4] -48.1% | [5] 22% | [6] 22.1%
